We go through 9 compounds from PubChem BioAssay.

Inconclusive results are not listed. Active and inactive are the calls of the source.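 Rule for the calls, unless noted: active = growth inhibition above 25% in both replicates, a cutoff set 3 SD above the mean; inconclusive = above 25% in only one replicate; inactive = the rest.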

Assay [1] is described as follows: reducers of endogenous Her2 protein level, primary screen, SKBR3 breast tumor cells, AlphaScreen, ATP viability (AID 461;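 active = Her2 level under about 52% in both replicate screens, with viability over 70% of control, limit read from the data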;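 for Her2 level: lower value means less Her2 protein in the cells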;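 for viability: percent of carrier control wells set as 100% viability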). To be noted: 18-24 h, measured here: SKBR3 viability, ATP luminescence, at 10 µM.
The target in assay [2] is Receptor tyrosine-protein kinase erbB-2 (Homo sapiens) (UniProt P04626). The assay is described as above. Particulars: 18-24 h, at 10 µM, stronger effect = lower value.
Sequence of Receptor tyrosine-protein kinase erbB-2 (Homo sapiens) (P04626 whole entry, looked up): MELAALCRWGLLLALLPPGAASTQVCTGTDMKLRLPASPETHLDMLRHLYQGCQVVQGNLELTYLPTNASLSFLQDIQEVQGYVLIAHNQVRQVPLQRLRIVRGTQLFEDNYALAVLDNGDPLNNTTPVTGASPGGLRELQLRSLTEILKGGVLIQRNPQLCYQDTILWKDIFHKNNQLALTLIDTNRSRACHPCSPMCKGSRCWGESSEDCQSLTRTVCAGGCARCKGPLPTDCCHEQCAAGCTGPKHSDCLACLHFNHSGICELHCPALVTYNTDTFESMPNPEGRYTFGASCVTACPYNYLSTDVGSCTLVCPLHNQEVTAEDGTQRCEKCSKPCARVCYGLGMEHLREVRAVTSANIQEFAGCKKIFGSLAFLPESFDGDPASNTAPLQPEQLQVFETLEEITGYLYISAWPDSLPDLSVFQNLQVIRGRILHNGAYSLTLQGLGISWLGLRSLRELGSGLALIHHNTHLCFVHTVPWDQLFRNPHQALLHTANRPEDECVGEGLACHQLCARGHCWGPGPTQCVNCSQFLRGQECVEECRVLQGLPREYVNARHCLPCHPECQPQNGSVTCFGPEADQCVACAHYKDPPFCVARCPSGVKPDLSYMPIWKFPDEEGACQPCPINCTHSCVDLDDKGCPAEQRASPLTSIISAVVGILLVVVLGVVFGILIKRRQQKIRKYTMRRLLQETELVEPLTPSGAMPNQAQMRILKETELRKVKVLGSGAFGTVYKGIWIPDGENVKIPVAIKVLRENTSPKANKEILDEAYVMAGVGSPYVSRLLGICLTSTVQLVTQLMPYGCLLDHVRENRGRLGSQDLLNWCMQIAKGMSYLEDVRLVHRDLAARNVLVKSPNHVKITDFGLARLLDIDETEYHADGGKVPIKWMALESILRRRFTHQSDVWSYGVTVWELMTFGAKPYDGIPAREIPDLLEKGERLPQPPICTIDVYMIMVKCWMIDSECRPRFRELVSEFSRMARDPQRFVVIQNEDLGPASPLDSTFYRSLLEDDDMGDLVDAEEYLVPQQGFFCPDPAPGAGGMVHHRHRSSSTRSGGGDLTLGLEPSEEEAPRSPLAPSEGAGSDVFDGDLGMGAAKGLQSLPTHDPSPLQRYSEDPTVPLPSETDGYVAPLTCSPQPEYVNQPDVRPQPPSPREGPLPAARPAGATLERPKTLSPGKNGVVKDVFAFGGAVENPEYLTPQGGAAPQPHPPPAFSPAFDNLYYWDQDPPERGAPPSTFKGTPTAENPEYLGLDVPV
A short description of assay [3]: SK-BR-3 cell growth inhibitors, pilot screen, 24 h, human (AID 572;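 active = viability at or below 10% of carrier control in both of two separate runs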;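 note: compound exposure lasted between 18 and 24 h rather than exactly 24 h; 100% = carrier-treated control wells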). To be noted: SK-BR-3 viability, CellTiter-Glo luminescence, at 10 µM, stronger effect = lower value. For orientation: ATP-based viability assays read luminescence as a measure of living cells.
A short description of assay [4]: HUVEC growth inhibition – cell-based, human, primary screen (AID 575;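 active = viability at or below 30% in both replicate assays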;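 note: 100% = median of untreated cell wells with 0.1% DMSO on each plate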). Particulars: HUVEC proliferation, CellTiter-Glo luminescence, 72 h; at 10 µM; stronger effect = lower value.
A short description of assay [5]: growth inhibitors of H69AR lung tumor, primary screen, human, duplicate replicates (AID 580;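 active = viability at or under a set limit in both replicates, limit being median viability minus 3 SD, cut at about 48% in these data, passing the limit was not always enough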;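 note: 100% = mean luminescence of untreated wells and 0% = no signal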). Particulars: H69AR lung tumor cells viability, ATP luminescence, 72 h; at 10 µM; stronger effect = lower value.
Assay [6] can be described thus: reversal of MRP1-mediated doxorubicin resistance, pilot screen, H69AR cells, doxorubicin co-treatment (AID 601;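 active = viability loss from added drug above about 55%, and viability with drug at most 40%, in both replicates, limit read from the data, passing the limit was not always enough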). To be noted: CellTiter-Glo, 72 h, at 10 µM; for differential viability (reversal): stronger effect = higher value.
The nature of assay [7]: 384-well plate pilot, post-Golgi transport modulator project, inhibition of yeast transport mutant growth (AID 636; in the data active = inhibition above about 31%). To be noted: absorbance 615 nm, about 18 h, stronger effect = higher value.
A short description of assay [8]: growth suppression of yeast trafficking mutant, preliminary HTS, modulators of trafficking downstream of Golgi apparatus project, 1536-format plate, OD 615 nm (AID 637; in the data active = inhibition above about 30%). Particulars: yeast transport mutant growth, absorbance 615 nm, 18 h; stronger effect = higher value.
Assay [9] can be described thus: OD615 S. cerevisiae growth inhibition, permissive medium, pilot counter-assay, permissive growth control for S. cerevisiae lifespan shortening project (AID 705). To be noted: OD615, 24 h, at 10 µM, stronger effect = higher value.
The nature of assay [10]: Restrictive medium S. cerevisiae growth inhibition, OD615, pilot screen of yeast lifespan reduction project, restrictive growth control (AID 706;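 active = growth inhibition above a set limit, 3 SD over mean compound inhibition, in both replicates, cut at about 43% in these data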;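 note: modified DeaD lifespan yeast strain shifted to restrictive glucose medium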). Particulars: OD615, 48 h, at 10 µM, stronger effect = higher value.
Assay [11] is described as follows: viability gain of MRP-1-high H69AR cells under doxorubicin, pilot screen, MRP-1 activator project, CellTiter-Glo, duplicate (AID 807;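 active = viability increase at or above a cutoff of the median across tested compounds plus 3 SD, cut at about 8.5% in these data, passing the limit was not always enough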;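 note: compound pretreatment 18-22 h then 72 h combined with doxorubicin; 0% = doxorubicin alone and 100% = vehicle without doxorubicin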). To be noted: H69AR viability with doxorubicin, CellTiter-Glo luminescence; at 10 µM; stronger effect = higher value.
A short description of assay [12]: growth suppression of beta-catenin knockout HCT116, pilot screen, human colon tumor cells (AID 823;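 active = cell viability at or below a set limit in both duplicate runs, the limit being the all-compound median minus 4 SD, cut at about 23% in these data, passing the limit was not always enough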;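 note: 0% = wells killed by 20 µM Hyamine and 100% = untreated DMSO cell wells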). To be noted: CellTiter-Glo, 60 h, at 10 µM, stronger effect = lower value.
The nature of assay [13]: growth suppression of PTEN-deleted HCT116, pilot screen, cell-based, HCT116 clonal line, CellTiter-Glo (AID 824;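 active = viability at or below 27.92% in each of two runs, the all-compound median minus 4 SD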;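 note: 0% = 20 µM Hyamine control and 100% = vehicle cell control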). Particulars: 60 h, at 10 µM, stronger effect = lower value.
A short description of assay [14]: RAM signaling pathway blockade in yeast – S. cerevisiae, Pdr1DBD-CYC8 efflux-inhibited sensitized strain, primary screen (AID 1298;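 active = RAM network inhibition above 8.4% in each of two replicates, 3 SD over the compound average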;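 note: 0% = DMSO untreated cells without growth and 100% = 10 µM 1-NA-PP1 full growth; higher means more yeast growth rescued from 5-FOA killing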). To be noted: S. cerevisiae cbk1-as DSE1-URA3 strain, 5-FOA growth OD615, 2 d; at 50 µM; stronger effect = higher value.
The nature of assay [15]: inhibitors of the yeast RAM network, pilot screen, dse1pr::URA3 reporter, 5-FOA selection (AID 869;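 active = inhibition over a set limit, the all-compound mean plus 3 SD, in both replicate runs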;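 note: 0% = DMSO wells with no growth and 100% = 10 µM 1-NA-PP1 with full growth; RAM network block rescues cells from 5-FOA so hits raise OD615 growth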). Particulars: S. cerevisiae dse1pr::URA3 5-FOA growth, OD615, 2 d; at 10 µM; stronger effect = higher value; strain carries analog-sensitive mutant Cbk1 kinase.
Setting [16] is: H69AR cells + 2 uM doxorubicin, measured here: viability with 2 uM doxorubicin, stronger effect = lower value.
Where [17] appears, read: H69AR cells, compound alone cytotoxicity.

For the compound `CCCCOC(=O)Nc1nc2ccc(OC)cc2s1`, the viability is 94% in [1]; 94% (inactive) in assay [3]; 92.3% (inactive) in assay [4]; 99.7% (inactive) in assay [5]; 83.3% in [6] (setting [16]); 99.7% in assay [6] (setting [17]). For the same compound, the values for the viability in assay [12] and in assay [13] were 96.3% (inactive) and 93.7% (inactive), respectively. Besides, the Her2 level in [2] is 92% (inactive). Moreover, the differential viability (reversal) in assay [6] (H69AR cells + 2 uM doxorubicin) is 16.4% (inactive). The figures for the inhibition in assay [7] and in assay [8] were -6.08% (inactive) and -6.17% (inactive), respectively. Moreover, the figures for the growth inhibition in [9] and in assay [10] were -8.06% (inactive) and -16.4% (inactive), respectively. For the same compound, in assay [11], the viability increase was 2.27% (inactive). Moreover, the RAM network inhibition in assay [14] was 7.75% (inactive).
Take `COc1ccc(C2c3c(oc4ccccc4c3=O)C(=O)N2c2ccc(C)cn2)cc1OC` (stereo not drawn): the viability is 83% in assay [1]; 83% (inactive) in assay [3]; 98.6% (inactive) in assay [4]; 94.3% (inactive) in [5]; 71% in assay [6] (setting [16]); 94.3% in assay [6] (setting [17]). For the same compound, the viability in [12] is 89% (inactive); in [13], 82.2% (inactive). Besides, the Her2 level in assay [2] is 126% (inactive). Moreover, in assay [6] (H69AR cells + 2 uM doxorubicin), the differential viability (reversal) was 23.3% (inactive). In addition, the figures for the inhibition in assay [7] and in [8] were -0.9% (inactive) and -7.5% (inactive), respectively. Besides, the growth inhibition in [9] was -7.72% (inactive); in assay [10] it was -0.265% (inactive). Moreover, the viability increase in assay [11] was -2.66% (inactive). Also, the RAM network inhibition in assay [14] is 11.6% (inactive).
As for `CC(NC(=O)C1CC1)C(c1cccs1)N1CCN(c2ccccc2)CC1` (stereo not drawn), the viability was 95.5% in assay [1]; 95.5% (inactive) in [3]; 105% (inactive) in [4]; 89.5% (inactive) in [5]; 93.8% in assay [6] (setting [16]); 89.5% in assay [6] (setting [17]). In addition, the figures for the viability in assay [12] and in [13] were 92% (inactive) and 93.2% (inactive), respectively. Moreover, the Her2 level in [2] is 96% (inactive). In assay [6] (H69AR cells + 2 uM doxorubicin), the differential viability (reversal) was -4.32% (inactive). The inhibition in [7] is -4.13% (inactive); in assay [8], -5.57% (inactive); in [15] it was 2.08% (inactive). Moreover, the results for the growth inhibition in assay [9] and in [10] were -6.42% (inactive) and 6.87% (inactive), respectively. In addition, in [11], the viability increase is 0.65% (inactive). In addition, the RAM network inhibition in assay [14] is -0.26% (inactive).
As to `O=C(NC1CCCc2ccccc21)c1ccc(CNc2c(N3CCOCC3)c(=O)c2=O)cc1` (stereo not drawn), the viability was 86.5% in assay [1]; 86.5% (inactive) in [3]; 95.5% (inactive) in assay [4]; 91.7% (inactive) in [5]; 77.5% in assay [6] (setting [16]); 91.7% in [6] (setting [17]). Moreover, the viability in assay [12] was 89.1% (inactive); in [13], 59.3% (inactive). For the same compound, the Her2 level in [2] was 100% (inactive). The differential viability (reversal) in assay [6] (H69AR cells + 2 uM doxorubicin) was 14.2% (inactive). Moreover, the inhibition in [7] is 1.79% (inactive); in assay [8], 2.67% (inactive). For the same compound, the growth inhibition was -3.71% (inactive) in assay [9] and -2.73% (inactive) in [10]. Moreover, the viability increase in assay [11] is -3.89% (inactive). For the same compound, the RAM network inhibition in assay [14] was 6.53% (inactive).
As to `O=C(OCn1nnc2ccccc2c1=O)c1cc2ccccc2o1`, the viability in [1] is 88%; in assay [3] it was 88% (inactive); in assay [4], 94.6% (inactive); in assay [5] it was 91.7% (inactive); in [6] (setting [16]) it was 115%; in [6] (setting [17]), 91.7%. Besides, the viability in assay [12] is 99.5% (inactive); in assay [13], 104% (inactive). For the same compound, the Her2 level in assay [2] is 106% (inactive). Moreover, in assay [6] (H69AR cells + 2 uM doxorubicin), the differential viability (reversal) is -23.7% (inactive). Further, the inhibition in assay [7] is -5.47% (inactive); in [8], -8.5% (inactive); in assay [15] it was 3.96% (inactive). Besides, the growth inhibition in [9] was 3.37% (inactive); in assay [10], -2.58% (inactive). In [11], the viability increase is 1.18% (inactive). Also, the RAM network inhibition in [14] was 7.11% (inactive).
Take `Cc1ccc(N(C(=O)c2ccncc2)C2C=CS(=O)(=O)C2)cc1` (stereo not drawn): the viability in [1] is 108%; in assay [3] it was 108% (inactive); in assay [4] it was 101% (inactive); in [5], 103% (inactive); in assay [6] (setting [16]), 97.5%; in [6] (setting [17]), 103%. Further, the viability is 93.8% (inactive) in [12] and 98.4% (inactive) in assay [13]. Besides, the Her2 level in [2] was 110% (inactive). The differential viability (reversal) in assay [6] (H69AR cells + 2 uM doxorubicin) was 5.2% (inactive). Moreover, the inhibition in assay [7] was 0.51% (inactive); in assay [8], 7.33% (inactive). For the same compound, the results for the growth inhibition in assay [9] and in [10] were -8.7% (inactive) and -14% (inactive), respectively. For the same compound, in assay [11], the viability increase was 0.88% (inactive). Further, the RAM network inhibition in assay [14] was 5.22% (inactive).
`COc1ccc(C(=O)Nc2nncs2)c(OC)c1`: the viability in assay [1] is 95.5%; in assay [3], 95.5% (inactive); in assay [4], 93.1% (inactive); in [5], 96.9% (inactive); in [6] (setting [16]) it was 90.5%; in assay [6] (setting [17]), 96.9%. The results for the viability in assay [12] and in assay [13] were 102% (inactive) and 93.9% (inactive), respectively. In assay [2], the Her2 level is 112% (inactive). In [6] (H69AR cells + 2 uM doxorubicin), the differential viability (reversal) was 6.36% (inactive). Moreover, the inhibition in [7] is -3.46% (inactive); in assay [8] it was 3.33% (inactive). The growth inhibition in assay [9] was -4.15% (inactive); in assay [10], -11.7% (inactive). In assay [11], the viability increase is -0.64% (inactive). The RAM network inhibition in [14] is 5.61% (inactive).
Regarding `CCOC(=O)C1=C(C)Nc2nnnn2C1c1ccc(OC)c(Br)c1` (stereo not drawn), the viability in assay [1] is 106%; in [3] it was 106% (inactive); in [4] it was 87.7% (inactive); in [5], 93.3% (inactive); in assay [6] (setting [16]), 97.8%; in assay [6] (setting [17]) it was 93.3%. Moreover, the viability was 92% (inactive) in [12] and 90.7% (inactive) in assay [13]. The Her2 level in [2] is 106% (inactive). For the same compound, the differential viability (reversal) in assay [6] (H69AR cells + 2 uM doxorubicin) was -4.47% (inactive). The figures for the inhibition in assay [7], in [8] and in assay [15] were 5.07% (inactive), 14.8% (inactive) and 3.05% (inactive), respectively. Also, the growth inhibition is -8.85% (inactive) in assay [9] and 2.52% (inactive) in assay [10]. In addition, in assay [11], the viability increase is -2.62% (inactive). Besides, the RAM network inhibition in [14] is 0.79% (inactive).
On to `COc1ccc(NC(=O)CSc2nnc(Cc3cccn3C)n2-c2ccc(F)cc2)cc1OC`, for which the viability was 86% in assay [1]; 86% (inactive) in [3]; 104% (inactive) in assay [4]; 94.7% (inactive) in [5]; 94% in [6] (setting [16]); 94.7% in [6] (setting [17]). Moreover, the results for the viability in assay [12] and in assay [13] were 94.5% (inactive) and 94.2% (inactive), respectively. Moreover, in [2], the Her2 level was 92.5% (inactive). In addition, in assay [6] (H69AR cells + 2 uM doxorubicin), the differential viability (reversal) was 0.655% (inactive). In addition, the inhibition is 0.38% (inactive) in assay [7], 3.17% (inactive) in assay [8] and 1.43% (inactive) in assay [15]. The growth inhibition in [9] was 3.84% (inactive); in [10], 1.52% (inactive). Moreover, the viability increase in [11] was -3.01% (inactive). The RAM network inhibition in assay [14] is 2.95% (inactive).

A word on the viability: it is a read-out of living cells in per cent, often relative to untreated cells. The inhibition is the drop in the measured response relative to a control, in per cent.
